Most compounds without a hit are left out; they make up all but 3.4% or so of the library.
FBW7 act: human FBW7 E3 ligase activation, primary screen. AlphaScreen FBW7–phospho-cyclin E peptide binding, activator screen. normalized activity (activation), % at 26.1 µM. 650,000 compounds, 0.13% hits. AID 1259310; in the data active = normalized activity above about 1.9%;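 also: purified mutant Fbw7 with reduced substrate affinity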
TEAD-YAP block: TEAD-YAP interaction inhibition; HEK-TIYL cells, TEAD-Gal4/YAP UAS-luciferase luminescence; inhibition, % at 9.12 µM; 640,000 compounds, 1.4% hits; AID 1259422; in the data active = inhibition above about 32%;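 also: 0% = median of test compound wells and 100% = reference inhibitor wells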
MITF inh: human MITF inhibition, primary screen; O75030; AlphaScreen MITF homodimerization, bead proximity signal; inhibition, % at 2.6 µM; 650,000 compounds, 0.91% hits; in the data active = inhibition above about 50%;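 also: 0% = vehicle wells with protein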
GPR151 activ: human GPR151 activation. Q8TDV0. PathHunter beta-arrestin GPR151 cells, luminescence. activation, % at 11.2 µM. 650,000 compounds, 1% hits. AID 1508602; in the data active = activation above about 4.9%;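 also: 0% = median of compound wells and 100% = cells with positive control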
Target sequence (Q8TDV0 whole entry, looked up): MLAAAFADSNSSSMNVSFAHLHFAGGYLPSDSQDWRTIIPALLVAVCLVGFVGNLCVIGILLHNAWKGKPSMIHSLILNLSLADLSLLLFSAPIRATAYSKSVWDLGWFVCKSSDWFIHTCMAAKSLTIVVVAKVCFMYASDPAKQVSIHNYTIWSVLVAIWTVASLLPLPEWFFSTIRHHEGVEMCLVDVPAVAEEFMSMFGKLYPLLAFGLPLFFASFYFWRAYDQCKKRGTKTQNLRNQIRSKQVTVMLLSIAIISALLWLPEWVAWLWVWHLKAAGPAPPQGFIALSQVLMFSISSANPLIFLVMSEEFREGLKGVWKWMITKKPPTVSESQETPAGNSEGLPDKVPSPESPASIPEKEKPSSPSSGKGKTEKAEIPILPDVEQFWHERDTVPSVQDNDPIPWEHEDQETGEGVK
GPR151 confirm: human GPR151 activation, confirmation screen; shares compounds with GPR151 activ; GPR151 PathHunter beta-arrestin cells, luminescence, 90 min; % of EA-reagent control over plate median; activation, % at 11.2 µM; 6,700 tested, under 10 active; AID 1508609;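 active = mean percent activation across replicates above the confirmation screen cutoff of 4.91%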
GPR119 counter: activates human GPR119 in a GPR151 counter-screen; GPR119 PathHunter beta-arrestin cells, luminescence, 90 min; 0 = compound-well median, 100 = enzyme-acceptor control; shares compounds with GPR151 activ; 6,700 compounds, 0.3% hits; AID 1508611; activation, % at 11.2 µM;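 active = mean percent activation in the counterscreen above 29.09%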;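 also: counterscreen on off-target GPR119 to flag nonselective hits from the GPR151 activator screen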
* marks the source's active call; other numbers are inactive results; x = no result given.

SMILES	FBW7 act	TEAD-YAP block	MITF inh	GPR151 activ	GPR151 confirm	GPR119 counter
COc1ccc(NC(=O)CC[C@H]2CN(Cc3ccccc3)CC[C@H]2N2CCCC2)cc1	0	-4	15	-2	x	x
O=C(O)CCC(NCC(O)Cn1c2ccccc2c2ccccc21)C(=O)O (stereo not given)	0	2	-16	5.6*	2	16
O=S(=O)(NCCCN1CCOCC1)c1ccc(-c2ccc(S(=O)(=O)NCCCN3CCOCC3)cc2)cc1	0	0	-6	1	x	x
CCN(CC)C(=O)C1CCCN(c2cc(C(=O)NCCN(C(C)C)C(C)C)ccn2)C1 (stereo not given)	0	-4	-2	6.2*	-1	-1
Cc1cccc(CCNS(=O)(=O)c2c(C)n[nH]c2C)c1	0	-3	-4	-1	x	x
CCOc1ccc(NC(=O)Nc2cccc(OC)c2)c([N+](=O)[O-])c1	0	-13	1	10*	0	0
O=C1C=C(NCc2ccc(Cl)cc2)CC(c2ccco2)C1 (stereo not given)	0	16	11	-1	x	x
O=C(NCSc1nc2ccccc2o1)C(F)(F)F	0	-3	26	-1	x	x
CCOc1ccc(CCNS(=O)(=O)c2c(C)n[nH]c2C)cc1OCC	0	6	5	5.6*	0	8
CC1CCN(C(=O)C2=CC(c3cccs3)=NS(=O)(=O)N2C)CC1	0	5	-6	5.4*	-1	-13
Cc1ccccc1-n1c(SCC(=O)Nc2nccs2)nnc1-c1ccncc1	0	21	0	-1	x	x
CC(C)OCCNC(=O)c1cc(COc2ccc3ncccc3c2)on1	0	22	-10	1	x	x
O=C(O)c1ccccc1C(=O)Nc1ccc(-c2ccc([N+](=O)[O-])cc2)cc1	0	-15	-1	2	x	x
Cc1ccccc1CN1CCN(Cc2ccn[nH]2)CC1CCO (stereo not given)	0	-5	9	6.0*	-1	-8
COC(=O)C(NC(=O)c1ccc(Br)cc1)c1ccccc1 (stereo not given)	0	16	-4	9.0*	2	12
COc1ccc2c(=O)cc(C(Cl)(Cl)Cl)oc2c1	0	15	3	-1	x	x
CCc1ccc(NC(=O)c2ccc(NCc3ccccc3OC)c([N+](=O)[O-])c2)cc1	0	1	4	0	x	x
COc1ccc(S(=O)(=O)Nc2ccccc2SC)cc1Br	1	-3	16	5.7*	-1	4
CC12CCC(C(=O)N3CCN(c4ccccc4F)CC3)(OC1=O)C2(C)C (stereo not given)	0	-4	-7	-1	x	x
O=C(/C=C/c1ccc2ccccc2n1)OCc1cc([N+](=O)[O-])cc2c1OCOC2	0	0	6	1	x	x
COCCNC(=O)c1oc2ccc3c(c2c1C)C(=O)CC1(CCCCC1)O3	0	0	-3	0	x	x
Cc1nc(=O)c(-c2ccccc2)c(C)n1-c1ccc(C(=O)O)cc1	1	3	5	-1	x	x
Cc1cccc(OCCCCNC(C)(C)C)c1	0	-7	8	0	x	x
Cc1nc(C(=O)NCc2cc(-c3ccc(F)cc3F)on2)cs1	0	0	1	0	x	x
CC(=O)c1ccc(Nc2nc3ccccc3n3c(C)nnc23)cc1	0	12	3	7.3*	1	0
SMILES	FBW7 act	TEAD-YAP block	MITF inh	GPR151 activ	GPR151 confirm	GPR119 counter
Cc1ccnc(-n2cccc2CN2CCc3c(nc(N4CCCC4)[nH]c3=O)C2)c1	0	7	5	5.0*	0	6
O=C(NC1CCCCC1)c1ccc2c(c1)OCO2	0	-18	-1	0	x	x
O=C(O)c1cc(C2COc3ccccc3O2)nc2ccc(-c3cn[nH]c3)cc12 (stereo not given)	0	4	21	13*	1	3
O=C1N[C@@H](Cc2c[nH]c3ccccc23)C(=O)N2CCN(C(=O)Oc3ccc(F)cc3)C[C@H]12	0	-11	-18	14*	0	26
COc1ccc(C2(CNC(=O)COc3ccccc3F)CCCC2)cc1	0	2	-4	1	x	x
COc1ccc(NC(=O)Nc2ccc(CN3CCN(C)CC3)cc2)cc1	0	-45	8	0	x	x
CSc1cccc(NC(=O)CCC(=O)N2CCSc3ccccc32)c1	0	-1	3	17*	0	-7
COc1ccc(OC)c(CN2CCC(O)CC2)c1	0	-4	37	-1	x	x
O=C1c2ccccc2C(=O)N1CCOc1ccc(Br)cn1	0	-2	-3	6.0*	0	0
COc1ccc2c(c1)COC1(CCN(C(=O)Nc3ccccc3F)CC1)O2	1	-21	1	7.7*	1	-2
Cc1nnc(N/N=C/c2cccs2)n1N	0	6	3	0	x	x
CCOc1cc2[nH]c(=O)n(Cc3cccc(OC)c3)c(=O)c2cc1OCC	0	5	-3	8.5*	0	-8
O=C(Cn1c(=O)n(-c2ccc(F)cc2)c(=O)c2oc3ccccc3c21)NCC1CCCO1 (stereo not given)	0	-2	25	0	x	x
CCCCC1=CC2=CC(=O)C(C)(OC(=O)CCc3ccccc3)C(=O)C2=CO1 (stereo not given)	0	x	3	8.4*	0	4
CCOc1ccccc1C1CC(=O)NC(SCC)=C1C#N (stereo not given)	0	7	12	0	x	x
COCCCNC(=O)C(Cc1ccccc1)NS(=O)(=O)c1ccc(Cl)cc1 (stereo not given)	0	3	-1	-1	x	x
CC(C)(C)c1ccc(-c2nc(-c3ccc(Br)cc3)no2)cc1	0	-10	-3	-1	x	x
Cc1ccccc1OCC(=O)NNC(=O)C(F)(F)F	0	-3	-1	5.1*	0	-1
CCCN(CCC)C(=O)c1sc2nc(C)nc(N3CCCCC3)c2c1C	0	-3	-2	5.5*	1	-2
Cc1ccc2ncc(C(=O)Nc3cc(C)on3)c(=O)n2c1	0	-20	9	8.2*	0	-3
CCC(=O)OC1(C)C(=O)C=C2C=C(c3ccc(C#N)cc3)OC=C2C1=O (stereo not given)	0	x	-18	5.0*	1	6
COc1cc(/C=C2/SC(=S)N(NC(=O)c3cccc(O)c3)C2=O)ccc1O	0	-2	9	0	x	x
CC(C)CC(=O)NS(=O)(=O)c1ccc(NC(=O)c2ccccc2Cl)cc1	0	-9	2	5.1*	1	-8
COc1cc(C(N)=O)ccc1OCC(C)C	0	0	-2	0	x	x
COc1cc(NC(=O)CSc2ccc(C(=O)O)cn2)cc(OC)c1	0	-11	-1	0	x	x
CCOC(=O)C(CC1=CNC2C=CC=CC12)NC(=O)CN1C(=O)c2ccccc2C1=O (stereo not given)	0	-6	-6	7.7*	0	11

Screens as filed in PubChem.
